Here are results for 18 compounds from PubChem BioAssay (NCATS).

Several values for one entry are separate records, joined by “and”; a condition that tells them apart may be missing. Equal entries are not always repeated. Records with an inconclusive call do not appear. More than one record can exist for a structure, and the calls need not agree. Values without a mark were called inactive. Activity calls are given as the source filed them. Calls follow the shape of the dose curve; as a rule, active = well fitted inhibition curve with a large enough effect; inconclusive = small, poorly fitted or top-dose-only effect; inactive = flat fitted curve, though single readings scatter.

The test system of one assay is GB4. Put plainly: qHTS profiling for inhibitors of Plasmodium falciparum proliferation (AID 504749).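 Also: 0% = DMSO vehicle and full inhibition = artemisinin control.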 The note with it: P. falciparum in erythrocytes, SYBR Green DNA, 72 h; series mostly up to 28.7 µM. Summed up: (§1)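 Each compound contacts P. falciparum-infected red blood cells for 72 h at 37 C; lysis buffer (Tris, EDTA, saponin, Triton X, SYBR Green I) is added and fluorescence measured next morning; values normalized to controls.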

In the next assay the test system is HB3. Described as above. The note with it: P. falciparum in erythrocytes, SYBR Green DNA, 72 h; series mostly up to 28.7 µM. Summed up: as §1
For the next assay, the system named is ICS. Described as above. The settings on record: P. falciparum in erythrocytes, SYBR Green DNA, 72 h; series mostly up to 28.7 µM. Summed up: as §1
A further assay relates to JCK. The assay is described as above. The settings on record: P. falciparum in erythrocytes, SYBR Green DNA, 72 h; series mostly up to 28.7 µM. An outline of the steps:
as §1

For another assay, the system named is N140. Described as above. The settings on record: P. falciparum in erythrocytes, SYBR Green DNA, 72 h; series mostly up to 28.7 µM. Summed up:
as §1

The next assay relates to P93_24. The description is as above. The note with it: P. falciparum in erythrocytes, SYBR Green DNA, 72 h; series mostly up to 28.7 µM. Summed up: as §1
For a further assay, the system named is PAD. The description is as above. The settings on record: P. falciparum in erythrocytes, SYBR Green DNA, 72 h; series mostly up to 28.7 µM. Summed up:
as §1

For another assay, the system named is PC15. The description is as above. The settings on record: P. falciparum in erythrocytes, SYBR Green DNA, 72 h; series mostly up to 28.7 µM. An outline of the steps: as §1
The test system of a further assay is PC26. The description is as above. The settings on record: P. falciparum in erythrocytes, SYBR Green DNA, 72 h; series mostly up to 28.7 µM. An outline of the steps:
as §1

In the next assay the test system is SC27B. The assay is described as above. The note with it: P. falciparum in erythrocytes, SYBR Green DNA, 72 h; series mostly up to 28.7 µM. An outline of the steps: as §1
Another assay has as its system TAB109. The assay is described as above. The note with it: P. falciparum in erythrocytes, SYBR Green DNA, 72 h; series mostly up to 28.7 µM. Summed up: as §1
The subject of the next assay is TAB113. Described as above. The note with it: P. falciparum in erythrocytes, SYBR Green DNA, 72 h; series mostly up to 28.7 µM. Summed up: as §1
The test system of another assay is TAB165. The description is as above. The settings on record: P. falciparum in erythrocytes, SYBR Green DNA, 72 h; series mostly up to 28.7 µM. An outline of the steps:
as §1

In the next assay the test system is W2. Described as above. The note with it: P. falciparum in erythrocytes, SYBR Green DNA, 72 h; series mostly up to 28.7 µM. An outline of the steps:
as §1

Another assay relates to CRL-7250. The assay can be described thus: Cytotoxic Profiling of Annotated Libraries Using Quantitative High-Throughput Screening (AID 1296008). Also: potency is read from the fitted curve at half-maximal effect. As to max response: % is scaled to controls: 0 for no effect and ±100 for the full control effect. The settings on record: Five cell lines viability, CellTiter-Glo ATP luminescence, 48-72 h; max response: active compounds read low. An outline of the steps:
(§2)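 Cells exposed to compounds for 48 or 72 hr at 37 degrees Celsius. Viability read as ATP-coupled luminescence with CellTiter-Glo after 10 min at room temperature.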

In the next assay the test system is HEK293. Described as above. The settings on record: Five cell lines viability, CellTiter-Glo ATP luminescence, 48-72 h; max response: active compounds read low. An outline of the steps:
as §2

The subject of the next assay is HaCat. The assay is described as above. The note with it: Five cell lines viability, CellTiter-Glo ATP luminescence, 48-72 h; max response: active compounds read low. An outline of the steps: as §2
For another assay, the system named is KB-3-1. The assay is described as above. The settings on record: Five cell lines viability, CellTiter-Glo ATP luminescence, 48-72 h; max response: active compounds read low. Summed up:
as §2

In a further assay the test system is PC49. The assay can be described thus: qHTS profiling for inhibitors of Plasmodium falciparum proliferation (AID 504749).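 Also: 0% = DMSO vehicle and full inhibition = artemisinin control.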 The note with it: P. falciparum in erythrocytes, SYBR Green DNA, 72 h; series mostly up to 28.7 µM. An outline of the steps:
as §1

The subject of another assay is P94_40. Described as above. The settings on record: P. falciparum in erythrocytes, SYBR Green DNA, 72 h; series mostly up to 28.7 µM. Summed up:
as §1
Also: nearly all actives have a fitted effect of over 60% in size.

On to `CC(C)NC(C)C`, for which the Potency entry in the assay with GB4, with HB3, in the assay with ICS, in the assay on JCK, in the assay with N140 and with P93_24 was “inactive” each time. Besides, the Potency entry in the assay with PAD, in the assay with PC15, in the assay on PC26, in the assay with SC27B, in the assay with TAB109 and in the assay on TAB113 was “inactive” throughout. Further, the Potency result with TAB165 and with W2 was “inactive” in each case. Moreover, the max response in the assay with CRL-7250 was 1.83%; with HEK293, 1.45%; in the assay on HaCat, 1.53%; in the assay on KB-3-1 it was 13.4%.
In the case of `C=C(C)[C@H]1CN[C@H](C(=O)O)[C@H]1CC(=O)O`, the Potency entry in the assay on GB4, in the assay on HB3, in the assay on ICS, in the assay with JCK, with N140 and with PAD was “inactive” in each case. Besides, the Potency entry in the assay with PC15, with PC26, in the assay with PC49, in the assay on SC27B, with TAB109 and in the assay on TAB113 was “inactive” throughout. In addition, the Potency entry in the assay on TAB165 and in the assay with W2 was “inactive” each time. Moreover, the max response with CRL-7250 was 1.07%; in the assay with HEK293, 0.123%; in the assay with KB-3-1 it was 4.34%. In the assay on HaCat, the outcome was inactive.
Regarding `COP(=S)(OC)Oc1cc(Cl)c(Cl)cc1Cl`, the max response in the assay with CRL-7250 is -8.37%; with HEK293, 1.74%; in the assay with HaCat, 4.52%; in the assay with KB-3-1, -14.4%. In addition, the Potency in the assay with KB-3-1 is 0.146 µM (active).
For `CN1CCC(O)(c2ccc(F)cc2)C(C(=O)c2ccc(F)cc2)C1` (stereo unspecified), the Potency result with GB4, in the assay with HB3, with ICS, with JCK, with N140 and in the assay with P94_40 was “inactive” throughout. Also, the Potency entry with PAD, in the assay with PC15, in the assay on PC26, in the assay on PC49, in the assay on SC27B and in the assay with TAB109 was “inactive” in each case. The Potency entry in the assay with TAB113 and in the assay with TAB165 was “inactive” throughout. Also, the max response is -1.09% with CRL-7250, 3.5% in the assay with HEK293 and 8.12% with KB-3-1. In the assay with HaCat, the result was inactive.
As to `CCCCCCC(=O)CCCCCC/C=C/C[C@@H](O)[C@H](O)[C@@](N)(CO)C(=O)O`, the Potency result with GB4, with HB3, with ICS, with JCK, in the assay on N140 and with P93_24 was “inactive” each time. Besides, the Potency result in the assay on P94_40, with PAD, with PC15, in the assay with PC26, in the assay on PC49 and in the assay with SC27B was “inactive” each time. In addition, the Potency result in the assay with TAB109, in the assay on TAB113 and in the assay with TAB165 was “inactive” throughout. Further, the max response with CRL-7250 is -1.04%; in the assay on HEK293 it was -0.716%; in the assay with KB-3-1 it was 4.21% and -11.8%.
In the case of `CCC1(c2ccccc2)C(=O)N(COC)C(=O)N(COC)C1=O`, the Potency result in the assay with GB4, in the assay on HB3, with ICS, with JCK, with N140 and in the assay with P93_24 was “inactive” throughout. The Potency entry in the assay with P94_40, in the assay on PAD, in the assay with PC15, in the assay on PC26, in the assay with PC49 and with SC27B was “inactive” each time. In addition, the Potency entry in the assay on TAB113, in the assay with TAB165 and with W2 was “inactive” in each case. Besides, the max response with CRL-7250 is -1.83%; in the assay on HEK293, 3.09%; with HaCat, 3.73%; in the assay with KB-3-1, -3.81%.
As to `C[C@]12Cc3cn[nH]c3C[C@@H]1CC[C@@H]1[C@@H]2CC[C@@]2(C)[C@H]1CC[C@]2(C)O`, the results for the max response in the assay on CRL-7250 and in the assay on HaCat were 0.607% and 2.06%, respectively.
With `COc1c2c(cc3c1OCO3)CCN(C)C2`, the Potency result in the assay on GB4, with HB3, in the assay on ICS, in the assay with JCK, in the assay with N140 and in the assay with P93_24 was “inactive” each time. Further, the Potency result with P94_40, in the assay on PAD, in the assay with PC15, in the assay with PC26, with PC49 and with SC27B was “inactive” throughout. The Potency entry in the assay on TAB109, in the assay with TAB113 and with TAB165 was “inactive” in each case. In addition, the max response in the assay with CRL-7250 is -2.93%; with HEK293 it was -25.2%; with HaCat it was -2.59%; in the assay with KB-3-1 it was 5.77%.
Regarding `Nc1ccc([As](=O)(O)O)cc1`, the Potency result in the assay on HB3, in the assay on JCK, in the assay with N140, in the assay with P93_24, in the assay with PAD and in the assay with PC15 was “inactive” throughout. Also, the Potency entry in the assay on PC26, with PC49, in the assay on SC27B, in the assay on TAB109, with TAB113 and with TAB165 was “inactive” in each case. Further, the max response was 1.05% in the assay on CRL-7250, -3.33% with HaCat and -4.72% in the assay with KB-3-1.
Consider `c1ccc(CN2CCNCC2)cc1`, for which the max response in the assay on CRL-7250 was 3.96%; in the assay on KB-3-1, -8.52%. In addition, the call in the assay with HaCat was inactive.
Turning to `[N-]=[N+]=CC(=O)OC[C@H](N)C(=O)O`, the max response with CRL-7250 was -7.47%; in the assay with HaCat, -3.83%; with KB-3-1 it was -24.6%.
With `CCCCCCCCCC(=O)O[C@H]1CC[C@H]2[C@@H]3CCC4=CC(=O)CC[C@@H]4[C@H]3CC[C@]12C`, the Potency entry in the assay with GB4, with HB3, in the assay with JCK, in the assay with N140, in the assay on P93_24 and with P94_40 was “inactive” throughout. Moreover, the Potency entry with PAD, in the assay on PC15, with PC26, in the assay on PC49, with SC27B and in the assay on TAB109 was “inactive” each time. Also, the Potency result in the assay with TAB113 and in the assay with TAB165 was “inactive” each time. The outcome in the assay with CRL-7250 was inactive. The max response is 4.55% in the assay on HaCat and -10.4% in the assay with KB-3-1.
For `CCN(CC)C(=O)[C@@H]1C=C2c3cccc4[nH]cc(c34)C[C@H]2N(C)C1`, the max response in the assay on CRL-7250 is -10.2%; in the assay with HaCat, 1.44%; with KB-3-1, 1.43% and -14.9%.
For `CN1CC[C@]23c4c5ccc(O)c4O[C@H]2[C@@H](O)C=C[C@H]3[C@H]1C5`, the max response in the assay on CRL-7250 was -11.3%; with KB-3-1, -4.72%. Besides, the compound was classed as inactive in the assay with HaCat.
For the compound `CC1(C)C(C=C(Cl)Cl)C1C(=O)OC(C#N)c1cccc(Oc2ccccc2)c1` (stereo unspecified), the max response in the assay with CRL-7250 and in the assay with KB-3-1 was 2.32% throughout. The result in the assay with HaCat was inactive.
As to `CNCC(=O)c1ccc(O)c(O)c1`, the max response with CRL-7250 was 0.325%; with KB-3-1, -7.67%. The call with HaCat was inactive.
On to `NC(=O)c1cc([N+](=O)[O-])cc([N+](=O)[O-])c1`, for which the Potency result with HB3, with P94_40, in the assay with PAD, with PC49, in the assay on SC27B and in the assay on TAB109 was “inactive” each time. The Potency entry in the assay on TAB113 and in the assay on TAB165 was “inactive” each time. Besides, the compound was called inactive in the assay on CRL-7250. Besides, the max response in the assay on HaCat was 3.87%; with KB-3-1 it was -1.64%.
`C[C@]12CCC(=O)C=C1CC[C@@H]1[C@@H]2CC[C@@]2(C)[C@H]1CC[C@]2(C)O`: the max response is 2.75% in the assay with CRL-7250; -6.95% and 1.16% with KB-3-1. The compound was classed as inactive in the assay with HaCat.
